Measurements: PubChem BioAssay (NCATS)
Records with an inconclusive call do not appear. A number with no mark means an inactive call. The source made the active and inactive calls. Calls follow the shape of the full dose curve.

Test: Cell Viability - MRC5 (AID 434);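 also: potency reflects cytotoxicity seen as loss of intracellular ATP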
Settings: MRC5 lung fibroblast viability, qHTS
Description: NIH Chemical Genomics Center [NCGC]
NIH Molecular Libraries Screening Centers Network [MLSCN]
National Institutes of Environmental Health Sciences [NIEHS]
National Toxicology Program [NTP]
We have developed a 1536-well cell-based assay for quantitative high throughput screening (qHTS) against a number of cell lines to determine in vitro cytotoxicity of small molecules. This particular assay uses the MRC5 cell line which is derived from normal human lung fibroblasts.
NCGC Assay Protocol Summary:
The CellTiter-Glo luminescent cell viability assay (Promega) is a homogeneous method to measure the number of viable cells in culture. The end point readout of this assay is based on quantitation of intracellular ATP, an indicator of metabolic activity, using the luciferase reaction. Luciferase catalyzes the oxidation of beetle Luciferin to oxyluciferin and light in the presence of ATP. The luminescent signal is proportional to amount of ATP present.
Using the CellTiter-Glo luminescent cell viability assay, the amount of cellular ATP was measured in the MRC5 cell line with complete culture medium following compound treatment for 40 hours. The assay was performed in opaque white Kalypsys 1536-well plates. In the screen, tamoxifen and doxorubicin were used as positive controls. Library compounds were measured for their ability to cause acute toxicity in the cell line, as reflected by a decrease in intracellular ATP levels, in a concentration-dependent manner. Data were normalized to the controls for basal activity (DMSO only) and 100% inhibition (100 uM tamoxifen). AC50 values were determined from concentration-response data modeled with the standard Hill equation.
qHTS protocol for CellTiter Glo MRC5 cellular assay
[Step] [Parameter] [Value] [Description]
1. Reagent; 5 uL; 1500 MRC5 cells/well
2. Time; 5 hr; 37 °C incubation
4. Controls; 23 nL; Tamoxifen 0.34 uM to 100 uM & Doxorubicin 0.02 nM to 100 uM
5. Time; 40 hr; 37 °C incubation
6. Reagent; 5 uL; CellTiter Glo reagent
7. Time; 20 min; Room Temperature
8. Detection; Luminescence; Viewlux plate reader
Keywords: cell viability, cytotoxicity, MRC5 cell line, luminescence, NTPHTS, NTPHTS_NCGC, NIEHS, EPA, DSSTox, MLSMR, MLSCN, NIH Roadmap, qHTS, NCGC
Potency is read from the fitted curve at half-maximal effect.

SMILES	Potency
CCCCC(CC)COC(=O)c1ccccc1C(=O)O (stereo unspecified)	> 92 µM
OCc1c[nH]c2ccccc12	> 92 µM
CC(C)(c1ccc(O)cc1)c1ccc(O)cc1	> 92 µM
CC(=O)OC/C=C(C)/C=C/C=C(C)/C=C/C1=C(C)CCCC1(C)C	> 92 µM
Nc1ccc(O)cc1	53.3 µM (active)
O=C(Oc1ccccc1)c1ccccc1O	> 92 µM
O=C(NO)c1ccccc1	> 92 µM
COc1cc(C=O)ccc1O	> 92 µM
Cc1ccc(O)cc1	> 92 µM
Nc1c2ccccc2nc2ccccc12	38.2 µM (active)
c1ccc2occc2c1	> 92 µM
CC(C)(C)c1ccc(O)c(O)c1	> 92 µM
O=C(c1ccccc1)c1ccccc1	> 92 µM
CCCC(=O)c1cc(O)c(O)cc1O	> 92 µM
C1=CC2C3C=CC(C3)C2C1 (stereo unspecified)	> 92 µM
Brc1ccccc1-c1ccccc1	> 92 µM
Oc1ccccc1	> 92 µM
Nc1cccc2c(N)cccc12	> 92 µM
Cc1cc(C(C)(C)C)c(O)c(C(C)(C)C)c1	> 92 µM
CCCCCCCCCCCCCCCC[n+]1ccccc1	29.8 µM (active)
CC(C)C(C)(C)C(C)(C)C(C)(C)S	> 92 µM
